Assay outcomes deposited in PubChem BioAssay by several laboratories.
MITF TRPM1 HTS – activators of MITF-driven TRPM1 promoter activity in SK-MEL-5 cells. activation, % at 12.5 µM. 0.75% of 300,000 active. SK-MEL-5 TRPM1-promoter luciferase, 24 h; % of positive control, neutral wells = 0;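 active means mean activation of at least 80% with every replicate also reaching 80%; inconclusive means mean reaches 80% but some replicate falls short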
PHOSPHO1 block – blocks human PHOSPHO1 phosphatase activity; Q8TCT1; recombinant PHOSPHO1, absorbance phosphatase assay; inhibition, % at 13.3 µM; 1.1% of 290,000 active; AID 1565; in the data active means inhibition above about 60%
Target sequence (Q8TCT1 whole entry, looked up): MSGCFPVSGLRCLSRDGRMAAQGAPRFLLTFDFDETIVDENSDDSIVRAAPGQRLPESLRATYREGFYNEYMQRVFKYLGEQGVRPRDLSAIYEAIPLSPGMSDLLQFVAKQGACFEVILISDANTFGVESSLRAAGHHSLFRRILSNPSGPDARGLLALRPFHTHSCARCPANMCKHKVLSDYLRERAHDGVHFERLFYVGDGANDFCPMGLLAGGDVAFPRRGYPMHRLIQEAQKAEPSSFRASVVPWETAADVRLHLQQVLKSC
esBAF inh – blocks esBAF chromatin remodeling in mouse ES cells; Bmi1-luciferase knock-in reporter, 24 h; 100% = twice the neutral-well signal; 2% of 350,000 active; reporter increase, % at 12.5 µM; in the data active means activation above about 40%; inconclusive means no clear call, values can overlap the other calls;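 further: a rise in the Bmi1 reporter signal indicates esBAF inhibition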
APOBEC3A inh – inhibitors of human APOBEC3A DNA deaminase. 0.41% of 330,000 active. inhibition, % at 20 µM. recombinant A3A, FAM/TAMRA ssDNA deamination fluorescence;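 active means at least 40% inhibition at 20 µM here, with at most 30% in a related deaminase screen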
Target sequence (P31941 whole entry, looked up): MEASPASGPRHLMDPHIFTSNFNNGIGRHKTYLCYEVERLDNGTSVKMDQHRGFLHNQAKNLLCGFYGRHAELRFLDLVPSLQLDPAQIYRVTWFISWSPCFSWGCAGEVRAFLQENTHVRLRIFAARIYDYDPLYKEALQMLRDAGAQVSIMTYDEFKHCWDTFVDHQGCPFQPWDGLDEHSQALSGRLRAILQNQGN
APOBEC3G inh – inhibitors of human APOBEC3G DNA deaminase; 0.28% of 330,000 active; recombinant A3G, ssDNA deamination FAM/TAMRA fluorescence; inhibition, % at 20 µM;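 active means inhibition of at least 40% at 20 µM, with no more than 30% in the related APOBEC3A deaminase screen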
Wnt bcat act – activates Wnt/beta-catenin signaling in a reporter cell assay; activation, % at 9.35 µM; activator, plate reader; 1.2% of 300,000 active; in the data active means activation above about 30%, passing the limit was not always enough; inconclusive means no clear call, values can overlap the other calls
A number is an active result. The list is not random: actives were taken first. Their share in the collection is about 3.6%.

How did CCOC(=O)c1c(SCC(=O)Nc2nccs2)nc(C)c(C)c1C do in these assays?
MITF TRPM1 HTS: inactive; PHOSPHO1 block: inactive; esBAF inh: 50.1; APOBEC3A inh: inactive; APOBEC3G inh: inactive; Wnt bcat act: inactive

How did COC(=O)c1c(C)[nH]c(C(=O)OCc2ccc(F)cc2)c1C do in these assays?
MITF TRPM1 HTS: 114; PHOSPHO1 block: inactive; esBAF inh: 46; APOBEC3A inh: inactive; APOBEC3G inh: inactive

Results for Cc1cccc(OCC(=O)O/N=C(\N)c2ccccn2)c1C ?
MITF TRPM1 HTS: inconclusive; PHOSPHO1 block: inactive; esBAF inh: 71.8; APOBEC3A inh: inactive; APOBEC3G inh: inactive; Wnt bcat act: inactive

Results for COc1ccc(-c2coc3cc(OC4OC(CO)C(O)C(O)C4O)cc(O)c3c2=O)cc1 (stereo not given) ?
MITF TRPM1 HTS: inconclusive; esBAF inh: inactive; APOBEC3A inh: inactive; APOBEC3G inh: inactive; Wnt bcat act: 56.5

How did N#CC1=C2SCN(c3ccc(F)cc3)CN2C(=O)CC1c1cccc(F)c1 (stereo not given) do in these assays?
MITF TRPM1 HTS: inactive; PHOSPHO1 block: 64.4; esBAF inh: inactive; APOBEC3A inh: inactive; APOBEC3G inh: inactive; Wnt bcat act: inactive

How did C=CCn1c(=O)c(C(=O)Nc2ccccc2S(N)(=O)=O)c(O)c2ccccc21 do in these assays?
MITF TRPM1 HTS: inactive; PHOSPHO1 block: inactive; esBAF inh: 64.6; APOBEC3A inh: inactive; APOBEC3G inh: inactive; Wnt bcat act: inactive

Results for C[C@H]1CN([C@@H](C)CO)C(=O)c2cc(NS(=O)(=O)c3cn(C)cn3)ccc2O[C@H]1CN(C)C ?
esBAF inh: inactive

What do the screens show for `CCOc1ccc(/C=C2\CCC(C3CCCC3)C2=O)cc1` (stereo not given)?
MITF TRPM1 HTS: 122.8; PHOSPHO1 block: inactive; esBAF inh: inactive; APOBEC3A inh: inactive; APOBEC3G inh: inactive; Wnt bcat act: inconclusive

What do the screens show for `O=C1CC(O)(C(F)(F)F)Oc2c1ccc1ccccc21` (stereo not given)?
MITF TRPM1 HTS: inactive; PHOSPHO1 block: inactive; esBAF inh: inactive; APOBEC3A inh: inactive; APOBEC3G inh: inactive; Wnt bcat act: inactive

Results for C[C@H]1CN([C@@H](C)CO)C(=O)c2cc(NC(=O)CCCN(C)C)ccc2O[C@H]1CN(C)S(=O)(=O)c1ccc(Cl)cc1 ?
esBAF inh: inactive

How did COCC#Cc1ccc2c(c1)O[C@@H](CN(C)S(=O)(=O)c1cccc(OC)c1)[C@H](C)CN([C@@H](C)CO)S2(=O)=O do in these assays?
esBAF inh: inactive

Results for Fc1ccc(/C=C/c2nnc(-c3cccs3)o2)cc1 ?
MITF TRPM1 HTS: inactive; PHOSPHO1 block: inactive; APOBEC3A inh: inactive; APOBEC3G inh: inactive; Wnt bcat act: 53

Results for COc1ccc(-c2nnc(-c3ccc(C)cc3)o2)cc1 ?
MITF TRPM1 HTS: inactive; PHOSPHO1 block: inactive; esBAF inh: inactive; APOBEC3A inh: inactive; APOBEC3G inh: inactive; Wnt bcat act: 35

How did Cc1cc(C)c(NC(=O)COC(=O)C2=COCCO2)c(C)c1 do in these assays?
esBAF inh: inactive; Wnt bcat act: inactive

What do the screens show for `COc1nc(NCCc2ccc(OC)c(OC)c2)nc(Nc2ccccc2)n1`?
PHOSPHO1 block: 61.5; esBAF inh: inactive; APOBEC3A inh: inactive; APOBEC3G inh: inactive; Wnt bcat act: inactive

How did O=C(Nc1ccc2c(c1)Cc1ccccc1-2)c1cccnc1 do in these assays?
MITF TRPM1 HTS: inconclusive; PHOSPHO1 block: inactive; esBAF inh: 64; APOBEC3A inh: inactive; APOBEC3G inh: inactive; Wnt bcat act: inactive

How did O=C(N/C(=C\c1ccccc1)C(=O)N1CCOCC1)c1ccccc1Cl do in these assays?
MITF TRPM1 HTS: inactive; PHOSPHO1 block: 63; esBAF inh: inactive; APOBEC3A inh: inactive; APOBEC3G inh: inactive; Wnt bcat act: inactive

How did COc1ccc(NC(=O)Nc2ccc3c(c2)C(=O)N([C@@H](C)CO)C[C@@H](C)[C@@H](CN(C)C(=O)NC2CCCCC2)OCCCC[C@H](C)O3)cc1 do in these assays?
esBAF inh: inactive

How did Cc1[nH]c2ccccc2c1N=Nc1ccc(F)cc1 do in these assays?
MITF TRPM1 HTS: inactive; PHOSPHO1 block: inactive; APOBEC3A inh: inactive; APOBEC3G inh: inactive; Wnt bcat act: inactive

How did C[C@H](CO)N1C[C@H](C)[C@H](CN(C)C)OCCCC[C@H](C)Oc2ccc(NS(=O)(=O)c3ccccc3)cc2C1=O do in these assays?
esBAF inh: inactive

Results for O=c1oc2ccccc2cc1-c1nc2ccccc2o1 ?
MITF TRPM1 HTS: inactive; PHOSPHO1 block: inactive; esBAF inh: inactive; APOBEC3A inh: inactive; APOBEC3G inh: inactive; Wnt bcat act: 35.2
